# High-throughput results as filed in PubChem.
# HCMV antiviral: blocks human cytomegalovirus replication; 4.5% of 410,000 active; HFF cells, HCMV-luciferase reporter, 72 h; stronger effect = lower value; activity change, negative = inhibition, % at 57.5 µM; in the data active means activity change below about -60%; inconclusive means no clear call, values can overlap the other calls; inactive means above about -39%
#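 Human foreskin fibroblasts infected with luciferase-reporter HCMV at MOI 1 PFU/cell, compounds at two doses. Luciferase measured 72 h post infection; normalized to buffer-only basal and Salinomycin (10uM) controls.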
# HCV inhibitor: HCV inhibition. Huh7.5.1 HCVcc-Cre infection, luciferase reporter, 44 h. AID 651820. 3.4% of 340,000 active. Potency, µM (titrated, usually from 41.8 µM), hits mostly inhibitors
#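 Whole-lifecycle infectious HCVcc-Cre system; cells 1,000/well, compound then virus (~0.5 moi) added 4 h after plating, 44 h culture. Luciferase read 15 sec following 15 min substrate incubation, room temp.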
# Shiga inhibitor: Shiga toxin inhibition. AID 2315. 9.2% of 290,000 active. inhibition, % at 38.7 µM. Vero cells, Shiga toxin protein synthesis inhibition reporter; in the data active means inhibition mostly above about 28%, no sharp cut-off; inactive means mostly below about 43%
# Pf growth 96h: P. falciparum growth inhibition at 96 hours | 6.9% of 320,000 active | Potency, µM (top dose mostly 28.7 µM), actives largely listed as inhibitors | AID 504834 | P. falciparum luciferase reporter growth, 96 h
#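 Infected RBCs, 2% Hct / 0.05% parasitemia final; luciferase-reporter P. falciparum; cpd 96 h, 37 C, 5% CO2; luciferase detection reagent; luminescence.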
# Pf growth 48h: inhibits P. falciparum growth in the first generation, 48 h. P. falciparum luciferase growth in erythrocytes, 48 h. Potency, µM (series often up to 28.7 µM), actives largely listed as inhibitors. 5.9% of 310,000 active. AID 504832
#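 Luminescence readout; reporter = integrated firefly luciferase in P. falciparum. RBC culture at 2% hematocrit, 0.1% parasitemia final, 37 C/5% CO2; decreased signal taken as growth inhibition.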
# CHX counter: counter-screen for Shiga toxin inhibitors: cycloheximide protein synthesis inhibition; cell reporter, cycloheximide protein synthesis inhibition counterscreen; max response, %; 12% of 300,000 active; AID 2314; in the data active means max response mostly above about 13%, no sharp cut-off; inactive means mostly below about 14%; further: read at 38.3 µM for the half of the compounds with a filed dose
# Numbers stand for hits; i = inactive; ? = inconclusive; nt = not tested or not shown; ! = not confirmed by another sample. Rows were chosen to be rich in hits. Some 21% of all compounds tested hit in one or more screens of this group. Unless noted, the call rests on the fitted dose curve; in most records, active means well fitted inhibition curve with a large enough effect; inconclusive means small, poorly fitted or top-dose-only effect, or another doubt; inactive means no such curve, though single readings can be large or run the other way.
SMILES,HCMV antiviral,HCV inhibitor,Shiga inhibitor,Pf growth 96h,Pf growth 48h,CHX counter
Cc1ccc(SCC(=O)Nc2cccc(S(=O)(=O)N3CCOCC3)c2)cc1C,i,?,nt,?,17µM,nt
O=C1CCSC2(C(=O)N(Cc3ccc(F)cc3)c3ccccc32)N1c1ccc(Cl)cc1 (configuration not stated),i,nt,nt,nt,nt,nt
COc1cccc(-c2csc(N3CCN(C(=O)Nc4ccccc4OC)CC3)n2)c1,i,i,i,nt,?,i
CCn1c(=O)n(-c2ccc3c(c2)OCO3)c2nc(-c3cc(OC)ccc3OC)nc(C(N)=O)c21,i,nt,nt,nt,nt,nt
COc1nc(C)ccc1-c1noc(-c2ccncc2)n1,i,i,i,i,i,23
C#CCOCCOCCOCCNc1nc(N2CCOCC2)nc(N2CCN(C(=O)[C@H](CCCCN)n3cc(CCC(=O)O)nn3)CC2)n1,i,i,nt,nt,nt,nt
O=C1NC(=NCc2ccccc2)S/C1=C\c1ccccc1,-68,i,i,?,?,i
O=C(COc1cccc(C(F)(F)F)c1)Nc1ccc2[nH]ncc2c1,?,i,i,?,i,i
Cc1ccc(OCCOCCNC(C)C)c(Br)c1,i,?,i,i,?,i
COc1cccc(-n2cc(C(=O)NC(C)C)c3ccccc3c2=O)c1,i,i,i,1.3µM,i,i
c1ccc(-c2noc(CN3CCc4sccc4C3)n2)cc1,i,?,i,?,i,18
CC(=O)c1c(O)cc(C)n(-c2ccc(F)cc2)c1=O,i,i,i,i,i,i
Cc1cc(N2CCN(c3cccc(C)c3C)CC2)n2nc(C)c(-c3ccc(Cl)cc3)c2n1,i,nt,nt,nt,nt,nt
Cc1ccc(-c2nc3cccnc3s2)cc1NS(=O)(=O)c1cccs1,i,i,38.3,i,i,19.4
Cc1ccc(NC(=O)CN2C(=O)S/C(=C\c3ccc(-c4cccc(C(=O)O)c4C)o3)C2=O)cc1C,i,i,i,i,i,i
COc1ncccc1C(=O)N1CCCC(C(=O)c2cc(F)ccc2F)C1 (configuration not stated),i,i,i,i,i,i
C#CCOCCOCCOCCNc1nc(N2CCOCC2)nc(N2CCN(C(=O)CCCCCCCCCCNC(=O)[C@H](CO)n3cc(CCCSC)nn3)CC2)n1,i,i,nt,0.52µM,0.52µM,nt
O=C(N/N=C/c1cc([N+](=O)[O-])c(N2CCOCC2)cc1N1CCOCC1)c1cccnc1,i,?,i,i,i,i
N#Cc1c(-c2cccc(Br)c2)cc(-c2cccnc2)nc1N,?,i,i,?,13.1µM,i
N#Cc1cccc(NC(=O)C2CCN(S(=O)(=O)c3ccc4c(c3)CCCN4C(=O)C3CCC3)CC2)c1,i,nt,nt,nt,nt,nt
COc1ccc(N2CCN(C(=O)c3ccc(CS(=O)(=O)c4ccc(Br)cc4)o3)CC2)cc1,-83.8!,i,i,?,?,i
CCOc1c(Cl)cc(Cl)cc1CNCCSc1nnnn1C,i,nt,nt,nt,nt,nt
CCN(CC)C(=O)CSc1nnc(-c2cc(OC)cc(OC)c2)o1,i,?,i,nt,i,i
Cc1cc(C)n2c(Nc3ccc4c(c3)OCCO4)c(-c3ccccc3)nc2n1,i,i,52,?,nt,46
CCOC(=O)C1(Cc2ccc(OC)cc2)CCN(C(=O)CN2CCN(CC)CC2)CC1,i,i,i,?,i,i
SMILES,HCMV antiviral,HCV inhibitor,Shiga inhibitor,Pf growth 96h,Pf growth 48h,CHX counter
O=C(CSc1nnc(-c2ccccc2O)o1)N1CCOCC1,i,i,85.7,i,i,25.6
COc1cc(NC(=O)c2nn(C)c3c2COc2ccccc2-3)cc(OC)c1OC,i,nt,nt,nt,nt,nt
O=C(NN1CCOCC1)c1ccc(Cl)cc1Cl,i,i,nt,nt,nt,nt
O=C(NCCS(=O)(=O)N1CCN(C(=O)c2ccco2)CC1)c1ccccc1,-79,nt,nt,nt,nt,nt
O=C(Nc1ccc(CN2CCOCC2)cc1)c1ccc(-c2ccc(Cl)cc2Cl)o1,-65,?,i,i,2.1µM,i
NC(=O)COC(=O)c1cccnc1Nc1ccccc1F,-71,i,i,i,i,i
COc1ccc(-c2nc3scc(CCNS(=O)(=O)c4ccc(Oc5ccccc5)cc4)n3n2)cc1OC,-71.6,nt,nt,nt,nt,nt
CCSc1nnc(-c2cccc(S(=O)(=O)N(C)C)c2)n1-c1cc(OC)ccc1OC,i,?,i,?,?,i
CC(=O)c1cc(-c2ccccc2)n(CCC(=O)NC2CCCC2)c1C,i,i,i,?,i,i
CCOc1ccc(CCNC(=O)c2c(C)noc2C)cc1OCC,i,i,nt,i,?,nt
O=C(CC(c1cccs1)S(=O)(=O)c1ccccc1)c1ccc(F)cc1 (configuration not stated),i,i,33,i,i,52
CC(C)c1ccc(CC(=O)N2CCC2(C)C(=O)NCc2cccc3ccccc23)cc1 (configuration not stated),i,nt,nt,nt,nt,nt
CC(C(=O)Nc1ccncc1)(c1ccccc1)c1ccccc1,i,i,i,10µM,?,i
Cc1ccc(CCNC(=O)CN(c2ccc(C(C)C)cc2)S(=O)(=O)c2c(C)nn(C)c2C)cc1,i,nt,nt,nt,nt,nt
O=C(Nc1ccc(Cl)c(S(=O)(=O)N2CCOCC2)c1)c1ccc2c(c1)OCO2,?,10µM,nt,nt,nt,nt
Cc1ccc(NC2Nc3cc(C)nn3S2)c(C)c1 (configuration not stated),i,i,83.2,i,i,57.3
CCOc1ccc(C2=Nn3c(nnc3-c3ccccc3OC)SC2)cc1,-94,?,i,?,13µM,i
CN(C)CCCC1Sc2ccccc2Sc2ccccc21 (configuration not stated),i,15.8µM,nt,nt,nt,nt
CCS(=O)(=O)c1ccc2oc(=O)c(/C=C(\O)c3ccc(Cl)cc3)nc2c1,i,i,i,i,i,i
O=C(CN(Cc1ccccc1Cl)C(=O)c1csnn1)NCc1ccccc1,i,i,i,?,i,i
Cc1ccc(C(=O)CC(c2cccs2)S(=O)(=O)c2ccc(C)cc2)cc1 (configuration not stated),i,i,i,i,i,23
CCc1ccccc1-n1nnnc1-c1cnccc1C(F)(F)F,i,i,i,i,i,i
CCOC(=O)c1ccc(CN(Cc2ccc(C)cc2)S(=O)(=O)c2ccc(F)c(C(=O)Nc3ccc(C)c(F)c3)c2)cc1,i,nt,nt,nt,nt,nt
CCOC(=O)C1CCN(c2cc3c(cc2NC(=O)c2ccccc2F)n(C)c(=O)n3C)CC1,i,11µM,i,i,?,i
CCOC(=O)c1ccccc1NC(=O)c1cn(-c2ccc(C)c(C)c2)c(=O)c2ccccc12,i,?,i,?,?,i
COc1ccccc1Nc1nc(NCc2ccco2)c2ccccc2n1,-99.2,?,i,?,?,24.0
N/C(=N\OC(=O)Cc1ccc([N+](=O)[O-])cc1)c1cccc(Br)c1,i,i,i,?,i,i
